Active and inactive are the calls of the source.
Legend:
[1] = system: Plasmodium falciparum Sir2 (PF13_0152, Sir2A); experiment: Plasmodium falciparum Sir2A binding compounds – biochemical, small-molecule microarray, 635 nm fluorescence, primary screen (AID 1098); details: fluorescence 635 nm, higher = more signal;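 note: score merges spot fluorescence intensity with its signal-to-noise ratio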
[2] = probe aDKK1 binding to arrayed compounds – biochemical, biotinylated probe, 635/667 nm fluorescence, primary screen (AID 1099); details: small-molecule microarray, higher = more signal;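 note: score merges 667nm spot fluorescence with signal to noise across triplicate slides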
[3] = probe aCHRDL2 binding to arrayed compounds – biochemical, biotinylated probe, 635/667 nm fluorescence, primary screen (AID 1100); details: small-molecule microarray, higher = more signal
[4] = change in splice reporter luminescence, either direction, cell-based, HEK293, spliceosome inhibition project, primary screen (AID 1101); details: HEK293 splicing luciferase reporter, 24 h, higher = more signal, called active from +8 up or from −8 down;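 note: HEK293 cells carrying a splicing-competent luciferase reporter gene; test concentration not given here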
[5] = biological target: Fibroblast growth factor 10 (Homo sapiens) (UniProt O15520); experiment: compounds binding fibroblast growth factor 10 – biochemical, small-molecule microarray, 635 nm fluorescence, primary screen (AID 1102); details: FGF10 binding, fluorescence 635 nm, higher = more signal
Chain of Fibroblast growth factor 10 (Homo sapiens) (O15520 whole entry, looked up): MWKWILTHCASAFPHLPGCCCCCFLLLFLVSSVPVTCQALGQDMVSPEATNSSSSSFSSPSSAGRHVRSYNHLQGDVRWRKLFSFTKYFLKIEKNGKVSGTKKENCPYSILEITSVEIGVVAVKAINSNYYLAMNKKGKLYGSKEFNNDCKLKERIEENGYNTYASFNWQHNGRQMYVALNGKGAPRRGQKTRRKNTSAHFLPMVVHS

[6] = system: glycogen synthase kinase-3 (GSK3A per assay name; protocol says GSK3B); experiment: compounds binding glycogen synthase kinase-3 – biochemical, small-molecule microarray, 635 nm fluorescence, GSK3A, primary screen (AID 1103); details: fluorescence 635 nm, higher = more signal; note: the record names both GSK3A and GSK3B
[7] = biological target: Epidermal growth factor receptor (Homo sapiens) (UniProt P00533); experiment: compounds binding epidermal growth factor receptor – biochemical, small-molecule microarray, 635 nm fluorescence, primary screen (AID 1104); details: EGFR binding, higher = more signal;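 note: score merges 667 nm emission intensity with spot signal to noise over triplicate slides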
Chain of Epidermal growth factor receptor (Homo sapiens) (P00533 whole entry, looked up): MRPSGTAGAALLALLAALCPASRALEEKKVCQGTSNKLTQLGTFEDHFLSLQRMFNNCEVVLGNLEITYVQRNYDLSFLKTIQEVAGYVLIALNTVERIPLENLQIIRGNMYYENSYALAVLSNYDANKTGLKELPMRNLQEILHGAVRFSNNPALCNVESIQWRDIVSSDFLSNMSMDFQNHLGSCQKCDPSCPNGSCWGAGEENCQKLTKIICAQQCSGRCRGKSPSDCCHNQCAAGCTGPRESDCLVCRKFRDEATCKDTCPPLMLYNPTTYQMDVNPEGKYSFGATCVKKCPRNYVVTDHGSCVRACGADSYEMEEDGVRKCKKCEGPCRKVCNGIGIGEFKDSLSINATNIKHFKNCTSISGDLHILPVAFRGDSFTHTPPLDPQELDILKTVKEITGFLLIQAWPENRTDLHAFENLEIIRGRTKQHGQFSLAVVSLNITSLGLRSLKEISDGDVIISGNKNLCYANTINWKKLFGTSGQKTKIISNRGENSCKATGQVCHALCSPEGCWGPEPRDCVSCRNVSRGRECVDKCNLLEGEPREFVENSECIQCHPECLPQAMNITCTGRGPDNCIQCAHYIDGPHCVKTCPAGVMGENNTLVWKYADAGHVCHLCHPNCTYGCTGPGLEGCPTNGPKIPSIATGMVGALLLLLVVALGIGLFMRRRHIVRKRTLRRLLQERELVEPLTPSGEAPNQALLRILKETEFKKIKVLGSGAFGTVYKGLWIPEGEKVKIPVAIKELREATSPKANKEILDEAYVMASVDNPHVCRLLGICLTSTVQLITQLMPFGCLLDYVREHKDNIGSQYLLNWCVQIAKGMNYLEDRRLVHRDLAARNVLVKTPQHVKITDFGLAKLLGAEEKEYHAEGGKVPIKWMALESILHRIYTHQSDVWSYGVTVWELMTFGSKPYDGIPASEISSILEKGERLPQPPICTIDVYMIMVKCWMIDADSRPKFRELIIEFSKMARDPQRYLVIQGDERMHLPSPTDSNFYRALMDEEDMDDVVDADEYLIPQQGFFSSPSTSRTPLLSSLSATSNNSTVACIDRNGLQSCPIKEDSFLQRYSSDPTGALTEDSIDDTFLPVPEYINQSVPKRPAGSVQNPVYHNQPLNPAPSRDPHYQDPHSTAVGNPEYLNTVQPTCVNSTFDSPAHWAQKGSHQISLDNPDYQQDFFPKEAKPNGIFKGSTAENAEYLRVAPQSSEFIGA

[8] = biological target: Follistatin-related protein 3 (Homo sapiens) (UniProt O95633); experiment: compounds binding follistatin-related protein 3 – biochemical, small-molecule microarray, 635 nm fluorescence, primary screen (AID 1105); details: FSTL3 binding, higher = more signal;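 note: score merges emission near 667 nm and signal to noise per printed spot across three slides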
Chain of Follistatin-related protein 3 (Homo sapiens) (O95633 whole entry, looked up): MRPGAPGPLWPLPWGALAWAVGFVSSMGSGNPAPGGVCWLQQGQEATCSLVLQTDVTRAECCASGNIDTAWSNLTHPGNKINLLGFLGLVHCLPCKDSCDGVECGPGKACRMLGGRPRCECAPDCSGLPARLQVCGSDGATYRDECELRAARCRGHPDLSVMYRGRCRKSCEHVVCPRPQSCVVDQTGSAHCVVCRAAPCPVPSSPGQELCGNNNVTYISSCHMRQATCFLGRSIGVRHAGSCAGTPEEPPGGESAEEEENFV

[9] = biological target: Dickkopf-related protein 1 (Homo sapiens) (UniProt O94907); experiment: small molecules binding DKK1 protein – biochemical, small-molecule microarray, 635 nm fluorescence scan, primary screen (AID 1106); details: higher = more signal;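 note: score merges emission near 667 nm with signal to noise over three replicate slides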
Chain of Dickkopf-related protein 1 (Homo sapiens) (O94907 whole entry, looked up): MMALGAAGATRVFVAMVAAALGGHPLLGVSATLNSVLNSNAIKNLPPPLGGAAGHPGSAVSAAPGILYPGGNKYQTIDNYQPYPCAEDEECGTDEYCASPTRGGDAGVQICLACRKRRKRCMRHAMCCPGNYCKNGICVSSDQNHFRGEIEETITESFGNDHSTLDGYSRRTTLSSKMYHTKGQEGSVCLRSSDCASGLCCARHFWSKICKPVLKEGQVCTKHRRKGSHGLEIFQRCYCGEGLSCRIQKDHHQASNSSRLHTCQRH

[10] = system: Inhibin beta A chain (activin A); experiment: small molecules binding activin A – biochemical, small-molecule microarray, 635 nm fluorescence scan, primary screen (AID 1107); details: INHBA, higher = more signal;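 note: mouse activin A protein probed at 4.33 µg/mL on printed slides; score merges bound-protein fluorescence near 667 nm with spot signal-to-noise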
[11] = system: Human papillomavirus type 1a protein E7 (residues 44-93); experiment: small molecules binding HPV E7 44-93 – biochemical, small-molecule microarray, residues 44-93, 635 nm fluorescence, primary screen (AID 1108); details: fluorescence 635 nm, higher = more signal;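 note: E7 fragment applied at 1 µg/mL in TBST for 1 h at 4 C; score combines spot fluorescence with its signal to noise ratio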
[12] = hepatitis C replication reporter changes, two-sided – Huh7 cells, luciferase reporter, HCV replication inhibitor project, primary screen (AID 1109); details: Huh7 HCV replicon luciferase reporter, 48 h; higher = more signal;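 note: huh7 hepatoma cells harbouring a luciferase neomycin HCV replicon reporter; luciferase luminescence as measure of HCV replicon replication; test concentration not given here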
[13] = biological target: Left-right determination factor 2 (Homo sapiens) (UniProt O00292); experiment: small molecules binding LEFTY2 protein – biochemical, small-molecule microarray, 635 nm fluorescence scan, primary screen (AID 1110); details: higher = more signal
Chain of Left-right determination factor 2 (Homo sapiens) (O00292 whole entry, looked up): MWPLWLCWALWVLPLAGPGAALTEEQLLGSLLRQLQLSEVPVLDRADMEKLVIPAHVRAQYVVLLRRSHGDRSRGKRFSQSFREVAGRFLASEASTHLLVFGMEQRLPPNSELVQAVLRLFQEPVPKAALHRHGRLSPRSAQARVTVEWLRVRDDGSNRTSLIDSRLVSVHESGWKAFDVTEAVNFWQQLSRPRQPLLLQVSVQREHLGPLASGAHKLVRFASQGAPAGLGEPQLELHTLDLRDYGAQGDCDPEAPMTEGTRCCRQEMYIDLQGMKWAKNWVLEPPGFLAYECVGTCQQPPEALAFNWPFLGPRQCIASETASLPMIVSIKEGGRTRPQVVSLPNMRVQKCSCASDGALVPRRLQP

[14] = biological target: Calmodulin-1 (Homo sapiens) (UniProt P0DP23); experiment: small molecules binding calmodulin-1 with EGTA – biochemical, small-molecule microarray, Cy5-labelled CALM1, profiling panel (AID 1111); details: Cy5-CALM1 binding fluorescence, higher = more signal;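 note: labelled calmodulin applied in Tris saline Tween buffer holding calcium plus EGTA and DTT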
[15] = biological target: Calmodulin-1 (Homo sapiens) (UniProt P0DP23); experiment: small molecules binding Ca-loaded calmodulin-1 – biochemical, small-molecule microarray, Cy5-labelled CALM1, plus calcium, artefact control for SMM control-protein annotation, profiling panel (AID 1112); details: Cy5-CALM1 binding fluorescence, higher = more signal;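 note: score merges spot fluorescence with signal to noise from triplicate slides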
[16] = probe aWnt5a binding to arrayed compounds – biochemical, biotinylated probe, 635/667 nm fluorescence, primary screen (AID 1113); details: small-molecule microarray, higher = more signal;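 note: score merges 667 nm fluorescence intensity with signal-to-noise per printed feature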
[17] = probe aShh binding to arrayed compounds – biochemical, biotinylated probe, 635/667 nm fluorescence, primary screen (AID 1114); details: small-molecule microarray, higher = more signal;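 note: probe is biotin-labelled aShh protein from a stem cell growth factor screen; measures binding of labelled protein to compounds printed on the slide; score merges feature fluorescence at 667 nm with signal-to-noise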
[18] = probe aNog binding to arrayed compounds – biochemical, biotinylated probe, 635/667 nm fluorescence, primary screen (AID 1115); details: small-molecule microarray, higher = more signal;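 note: probe is biotinylated aNog protein used at 0.15 µg/mL for 1 h at 4 C; z-score combines 667 nm fluorescence of each spot with its signal to noise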
[19] = biological target: Torsin-1A-interacting protein 1 (Homo sapiens) (UniProt Q5JTV8); experiment: compound microarray binding of lysate hLAP1 – cell lysate, small-molecule microarray, COS7 lysate, 635/667 nm fluorescence, primary screen (AID 1116); details: 635 nm fluorescence, higher = more signal
Chain of Torsin-1A-interacting protein 1 (Homo sapiens) (Q5JTV8 whole entry, looked up): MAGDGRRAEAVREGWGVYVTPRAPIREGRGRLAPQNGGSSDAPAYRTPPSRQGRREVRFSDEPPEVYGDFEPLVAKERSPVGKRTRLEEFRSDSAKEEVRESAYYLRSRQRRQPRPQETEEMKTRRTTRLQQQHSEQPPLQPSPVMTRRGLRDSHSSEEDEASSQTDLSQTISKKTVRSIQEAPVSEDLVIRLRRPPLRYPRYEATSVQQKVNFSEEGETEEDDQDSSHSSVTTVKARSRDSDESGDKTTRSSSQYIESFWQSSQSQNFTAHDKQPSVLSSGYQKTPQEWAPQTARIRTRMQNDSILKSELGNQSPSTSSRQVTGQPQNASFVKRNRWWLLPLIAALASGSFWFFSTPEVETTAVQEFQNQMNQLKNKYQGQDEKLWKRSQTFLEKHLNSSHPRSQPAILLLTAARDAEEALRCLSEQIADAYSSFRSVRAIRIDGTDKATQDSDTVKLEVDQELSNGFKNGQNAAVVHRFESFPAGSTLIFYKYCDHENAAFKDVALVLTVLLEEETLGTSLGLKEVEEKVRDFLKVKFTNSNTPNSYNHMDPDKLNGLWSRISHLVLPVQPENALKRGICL

[20] = biological target: Alpha-bungarotoxin (Bungarus multicinctus) (UniProt P60615); experiment: compounds binding labelled alpha-BTX control protein – biochemical, small-molecule microarray, Alexa647 label, 635/667 nm fluorescence, artefact control for SMM control protein annotation, profiling panel (AID 1117); details: alpha-BTX-A647 binding fluorescence, higher = more signal
Chain of Alpha-bungarotoxin (Bungarus multicinctus) (P60615 whole entry, looked up): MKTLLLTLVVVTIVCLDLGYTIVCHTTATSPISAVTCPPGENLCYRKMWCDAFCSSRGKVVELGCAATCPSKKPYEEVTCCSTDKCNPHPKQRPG

SMILES	composite z-score [1]	composite z-score [2]	composite z-score [3]	z-score [4]	composite z-score [5]	composite z-score [6]	composite z-score [7]	composite z-score [8]	composite z-score [9]	composite z-score [10]	composite z-score [11]	z-score [12]	composite z-score [13]	composite z-score [14]	composite z-score [15]	composite z-score [16]	composite z-score [17]	composite z-score [18]	composite z-score [19]	composite z-score [20]
O=C/C=C/c1ccc(/C=C/c2ccccc2)cc1	-0.636	-0.287	0.616	-0.653 (inactive)	-0.77	-0.386	0.193	0.233	-0.278	1.47	-1.48	0.783	0.0281	-0.858	-0.584	-0.0585	-0.0886	-0.489	0.2	0.129
CN1C(=O)C2C=CC(C(O)c3ccc(N(C)C)cc3)N(Nc3ccc([N+](=O)[O-])cc3[N+](=O)[O-])C2C1=O (stereo not given)	1.27	1.17	0.33	1.16 (inactive)	0.887	1.2	0.737	1.2	0.137	1.49	0.501	-0.353	0.371	0.49	0.697	0.055	0.446	1.7	1	0.988
C=CCc1cccc([C@H]2N[C@H](C(=O)O)CC[C@@H]2C)c1	0.289	-0.6	-0.832	-0.704 (inactive)	0.219	0.706	0.793	0.778	1.22	1.12	0.175	-0.222	0.956	-0.962	-1.26	-0.232	-0.271	-0.539	0.0883	-0.142
O=C1O[C@H](c2ccccc2)[C@H](c2ccccc2)N2[C@H]1[C@@H](C(=O)Nc1nc3ccccc3s1)[C@]1(C(=O)Nc3ccc(C#CC4(O)CCCCCC4)cc31)[C@H]2c1ccc(O)cc1	1.53	0.0991	-0.0778	-0.493 (inactive)	1.13	1.27	0.556	0.976	0.413	0.357	1.38	-0.733	0.596	1.94	0.597	-0.0125	-0.203	-0.387	1.58	2.17
O=C1O[C@@H](c2ccccc2)[C@@H](c2ccccc2)N2[C@@H](c3ccc(O)cc3)[C@]3(C(=O)Nc4ccccc43)[C@@H](C(=O)N3CCN(c4ncccn4)CC3)[C@H]12	1.13	0.413	0.535	-0.547 (inactive)	-0.0898	0.202	-0.366	0.0146	-0.21	-0.437	0.746	-1.91	-0.389	0.874	1.09	-0.105	0.182	0.0486	0.0398	1.16

Reference: PubChem BioAssay
